# Where a name gives a salt, the structure may show the parent alone. Among all 2,100 compounds or so, about 180 (8.6%) showed an effect of 50% or more. Shown is part of a subset that was picked to be rich in strong results.
# Test system: MOLM1 and UCSD/AML1 (averaged)
# Experiment: cell viability relative to DMSO control (POC); higher = less growth inhibition
# Details: 1 µM; 72 h
# Protocol: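 Primary viability screen in the 3q26 EVI1-high AML cell lines MOLM1 and UCSD/AML1 (1.5e3 cells/well, 384-well), compounds at 1 uM for 72 h. ATP CellTiter-Glo read-out given as percent of viable cells over DMSO control (POC), averaged over duplicates. DMSO was the negative control and 5 uM etoposide the positive control. This mapping covers the MicroSource Spectrum and Selleck anticancer libraries (drug names).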
row,SMILES,cell viability [%]
1,CC[C@H](C)[C@H](N)C1=N[C@H](C(=O)N[C@@H](CC(C)C)C(=O)N[C@H](CCC(=O)O)C(=O)N[C@H](C(=O)N[C@H]2CCCCNC(=O)[C@H](CC(N)=O)NC(=O)[C@@H](CC(=O)O)NC(=O)[C@H](Cc3cnc[nH]3)NC(=O)[C@@H](Cc3ccccc3)NC(=O)[C@H]([C@@H](C)CC)NC(=O)[C@@H](CCCN)NC2=O)[C@@H](C)CC)CS1,94.8
2,CC(C)C[C@@H]1NC(=O)[C@H](CCCN)NC(=O)[C@H](C(C)C)NC(=O)[C@H](Cc2ccc(O)cc2)N[C@@H](CCC(=O)O)C(=O)N[C@@H](CC(N)=O)C(=O)[C@@H](Cc2ccccc2)NC(=O)[C@H](Cc2ccccc2)NC(=O)[C@@H]2CCCN2C(=O)[C@@H](Cc2ccccc2)NC1=O,13
3,CC1=C(CCC(=O)O)c2cc3[nH]c(cc4nc(cc5[nH]c(cc1n2)c(C)c5C(C)O)C(C)=C4C(C)O)c(C)c3CCC(=O)O (stereo unspecified),107
4,COc1cc(O)c2c(c1)C(=O)c1cc(C)cc(O)c1C2=O,94.9
5,O=C(/C=C/c1ccc(O)c(O)c1)O[C@H](Cc1ccc(O)c(O)c1)C(=O)O,104
6,CNC(=O)c1cc(Oc2ccc(NC(=O)Nc3ccc(Cl)c(C(F)(F)F)c3)cc2)ccn1 [Sorafenib (Nexavar)],59.7
7,CNC(=O)c1cc(Oc2ccc(NC(=O)Nc3cc(C(C)(C)C)nn3-c3ccc4ncccc4c3)c(F)c2)ccn1 [DCC-2036 (Rebastinib)],24.6
8,CNC(=O)c1cc(Oc2ccc(NC(=O)Nc3ccc(Cl)c(C(F)(F)F)c3)c(F)c2)ccn1 [Regorafenib (BAY 73-4506)],28.9
9,Cc1ccc(-n2nc(C(C)(C)C)cc2NC(=O)Nc2ccc(OCCN3CCOCC3)c3ccccc23)cc1 [BIRB 796 (Doramapimod)],85.1
10,Cc1cc(OC(=O)c2c(C)cc(O)cc2O)cc(O)c1C(=O)O,103
11,Nc1ccccc1C(=O)CC(N)C(=O)O (stereo unspecified),98.1
12,CC(C)=CCC[C@@H](C)[C@@H]1CC[C@]2(C)C3=C(CC[C@@]12C)[C@@]1(C)CC[C@H](O)C(C)(C)[C@@H]1CC3,97.6
13,COc1cc(OC)c2ccc(=O)oc2c1,99.1
14,COc1cc(OC)c2c(c1Cl)O[C@@]1(C(=O)CC(=O)C[C@H]1C)C2=O,102
15,Cc1ccc(C(=O)Nc2ccc(CN3CCN(C)CC3)c(C(F)(F)F)c2)cc1C#Cc1cnc2cccnn12,4.31
16,CS(=O)(=O)N1CCN(Cc2cc3nc(-c4cccc5[nH]ncc45)nc(N4CCOCC4)c3s2)CC1 [Pictilisib (GDC-0941)],51.1
17,CC1(C)C(=O)C=C[C@]2(C)[C@H]3CC[C@@]4(C)[C@H](c5ccoc5)OC(=O)[C@H]5O[C@]54[C@]3(C)C(=O)C[C@@H]12,84.7
18,COc1ccc2c(c1)O[C@H]1c3ccc(OC)cc3OC[C@@H]21,105
19,Cc1cc2c(F)c(Oc3ncnn4cc(OC[C@@H](C)O)c(C)c34)ccc2[nH]1,89.6
20,Oc1cc(O)c2c(c1)O[C@H](c1ccc(O)c(O)c1)[C@H](O)C2,96.7
21,O=C(O)c1cccnc1,95

row,SMILES,cell viability [%]
1,O=C(Nc1cccnc1)N1CCC(Cc2cccc(Oc3ccc(C(F)(F)F)cn3)c2)CC1,56.7
2,O=C(/C=C/c1cccnc1)NCCCCC1CCN(C(=O)c2ccccc2)CC1,12
3,COc1c(O)cc(O)cc1O,98.8
4,O=C(O)CC[C@H]1CC[C@@](c2cc(F)ccc2F)(S(=O)(=O)c2ccc(Cl)cc2)CC1,71
5,Cc1cccc2c3c(ccc12)C1=C(C(=O)C3=O)[C@@H](C)CO1,98.4
6,CC1(C)CCC(c2ccc(Cl)cc2)=C(CN2CCN(c3ccc(C(=O)NS(=O)(=O)c4ccc(N[C@H](CCN5CCOCC5)CSc5ccccc5)c(S(=O)(=O)C(F)(F)F)c4)cc3)CC2)C1 [ABT-263 (Navitoclax)],6.23
7,CN(C)CC[C@H](CSc1ccccc1)Nc1ccc(S(=O)(=O)NC(=O)c2ccc(N3CCN(Cc4ccccc4-c4ccc(Cl)cc4)CC3)cc2)cc1[N+](=O)[O-],32.3
8,NC1(C(=O)O)CCC1,102
9,OC[C@H]1O[C@@](CO)(O[C@H]2O[C@H](CO)[C@@H](O)[C@H](O)[C@H]2O)[C@@H](O[C@H]2O[C@H](CO)[C@@H](O)[C@H](O)[C@H]2O)[C@@H]1O,103
10,CC(C)=CCc1c(O)cc2occ(-c3ccc4c(c3)OCO4)c(=O)c2c1O,100
11,C[C@@H]1CC[C@H]2[C@](C)(CO)[C@@H](O)CC[C@]2(C)[C@@]12CC[C@@](CO)(CCO)O2,89.3
12,C[C@@H]1O[C@@H](O[C@H]2[C@H](Oc3cc(O)c4c(=O)cc(-c5ccc(O)cc5)oc4c3)O[C@H](CO)[C@@H](O)[C@@H]2O)[C@H](O)[C@H](O)[C@H]1O,110
13,Sc1nc2ccccc2s1,115
14,C=CC(C)(O)CCC1C(=C)CC(O)C2C(C)(C)CCCC12C (stereo unspecified),105
15,CC[C@]1(O)C[C@@H]2CN(CCc3c([nH]c4ccccc34)[C@@](C(=O)OC)(c3cc4c(cc3OC)N(C)[C@H]3[C@@](O)(C(=O)OC)[C@H](OC(C)=O)[C@]5(CC)C=CCN6CC[C@]43[C@@H]65)C2)C1,7.14
16,CC[C@]1(O)C[C@H]2CN(CCc3c([nH]c4ccccc34)[C@@](C(=O)OC)(c3cc4c(cc3OC)N(C=O)[C@H]3[C@@](O)(C(=O)OC)[C@H](OC(C)=O)[C@]5(CC)C=CCN6CC[C@]43[C@@H]65)C2)C1 [Vincristine Sulfate],7.83
17,CC[C@]1(O)C[C@H]2CN(CCc3c([nH]c4ccccc34)[C@@](C(=O)OC)(c3cc4c(cc3OC)N(C=O)[C@H]3[C@@](O)(C(=O)OC)[C@H](OC(C)=O)[C@]5(CC)C=CCN6CC[C@]43[C@@H]65)C2)C1,11.3
18,CC[C@]1(O)C[C@@H]2CN(CCc3c([nH]c4ccccc34)[C@@](C(=O)OC)(c3cc4c(cc3OC)N(C)[C@H]3[C@@](O)(C(=O)OC)[C@H](OC(C)=O)[C@]5(CC)C=CCN6CC[C@]43[C@@H]65)C2)C1 [Vinblastine],8.43
19,COc1ccc2c(=O)c(-c3ccc(O)cc3)coc2c1,84.7
20,CC(C)c1c(O)ccc2c1CC[C@H]1C(C)(C)CCC[C@]21C,90.4

# Reference: the supplement of paper PMC11150407
